Here are results for 38 compounds from PubChem BioAssay (NCI).

Compounds without any hit were thinned out: in the full panel of roughly 83,000, 20% have a hit.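 Compound tested at a single concentration for 48 hours in 96-well plates; a percent growth value below 10 was scored as active.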 The source made the active and inactive calls.

The first assay concerns MDA-MB-231 breast. The assay is described as follows: NCI-60 one-dose screen, 48 h (100 = growth as untreated, 0 = no growth, -100 = all killed). Conditions: 10 µM unless noted.
With `S=c1[nH]nc(CSc2ncnc3c2c(-c2ccccc2)cn3-c2ccc(Cl)cc2)o1`, the growth is 94.3% (inactive).
With `COc1c(Cl)cc(Cl)cc1Cl`, the growth is 92.2% (inactive).
Consider `COc1ccc(-c2nn(-c3ccccc3)cc2/C=C/C(=O)OCc2cn(-c3ccc(F)c(Cl)c3)nn2)cc1`, for which the growth is 56.9% (inactive).
On to `COc1ccc2c(c1)C(=O)/C(=C/c1cccc(OCC(=O)Nc3nc4c(s3)CCCC4)c1)O2`, for which the growth was 23.5% (inactive).
`CCN(CC)CC(C)Nc1ccc([N+](=O)[O-])c2sc3ccccc3c(=O)c12` (centres undefined): the growth is 51.5% (inactive).
Turning to `Cc1nn(-c2ccccc2)c2nc(C)n(-c3ccc(Br)cc3)c(=O)c12`, the growth was 50.3% (inactive).
On to `OC(c1cc(-c2ccccc2)nc2ccc(Cl)cc12)C1CCCCN1` (centres undefined), for which the growth was -30.5% (active).
Take `COc1ccc(S(=O)(=O)NCCNc2nccc(-c3c(-c4cccc([N+](=O)[O-])c4)nc4sccn34)n2)cc1`: the growth was 82.9% (inactive).
Consider `COc1ccc(Cl)cc1Nc1nc(C(F)(F)F)ccc1C(=O)N/N=C/c1cccnc1`, for which the growth was 49.3% (inactive).
As to `COc1ccc(-c2nn(-c3ccccc3)cc2/C=C2\SC(=O)NC2=O)cc1`, the growth was 84.4% (inactive).
For the compound `Cc1ccc2c(c1)C(=O)c1c-2c(OCCCN(C)C)nc2ccccc12`, the growth is -22.7% (active).
On the same count and under the same terms, with `Cc1ccc(-c2nc(/C=N/Nc3cc(C)nc4ccc(Br)cc34)c(C)o2)cc1` the figure was -91.9% (active).
With `CCCCNP1(NCCCC)=NP(NCCCC)(NCCCC)=NP(NCCCC)(NCCCC)=NP(NCCCC)(NCCCC)=N1`, the growth is -20.9% (active).
For the compound `COc1ccc(-n2cc(-c3ccccc3)c3c(SCC(=O)N/N=C/c4ccc([N+](=O)[O-])cc4)ncnc32)cc1`, the growth was 102% (inactive).
In the case of `Nc1cccc(-c2nc3sccn3c2-c2ccnc(NCCCNS(=O)(=O)c3ccc(C(F)(F)F)cc3)n2)c1`, the growth is 21% (inactive).
Turning to `CCN(CC)CC(O)c1cc(-c2ccc(Cl)cc2)nc2c(C)c(Cl)ccc12` (centres undefined), the growth is -82.2% (active).
On the same count and under the same terms, the same measure for `O=C1/C(=C/c2ccc(F)cc2)CN(C(=O)CCN2CCC(=NO)CC2)C/C1=C\c1ccc(F)cc1`: -55.6% (active); for `CC(C)C1=C[C@@]23CC[C@@H]4[C@](C)(CCC[C@@]4(C)C(=O)OCC#CCN4CCCC4)[C@H]2C[C@@H]1[C@H]1C(=O)OC(=O)[C@H]13`: 98.3% (inactive); for `Cc1ccc2c(c1)C(=O)/C(=C/c1ccc(OCC(=O)c3ccccc3)cc1)O2`: 84% (inactive).
On to `Cc1ccc2c(c1)n([O-])c1cc(Cl)ccc1[n+]2=O`, for which the growth was 80.9% (inactive).
On to `COc1ccccc1/C=C(/C(=O)c1ccccc1)c1ccccc1`, for which the growth is 98.6% (inactive).
On the same count and under the same terms, the same measure for `COc1nc2c(cc1S(=O)(=O)c1ccccc1)CCc1c-2cnn1-c1ccc(Cl)cc1`: 95.3% (inactive); for `CNc1cc2nc3cc(NC)c(C)cc3cc2cc1C`: 28.7% (inactive); for `Nc1c(C(=O)Nc2ccccc2)sc2nc3c(cc12)CN(CCc1ccccc1)CC3`: 90.4% (inactive).
Consider `CC(C)[C@@H]1CC[C@]2(C(=O)NCCCCN=C(N)N)CC[C@]3(C)[C@H](CC[C@@H]4[C@@]5(C)CCC(=O)C(C)(C)[C@@H]5CC[C@]43C)[C@@H]12`, for which the growth is 74.3% (inactive).
Turning to `CCOC(=O)c1cnc2ccc(Br)cc2c1Nc1cccc(S(=O)(=O)NC)c1`, the growth was 95.4% (inactive).

A further assay deals with RXF 393 renal. The assay is described as above. Conditions: 10 µM unless noted.
Turning to `Cc1cc(-c2nc3ccccc3s2)ccc1NC(=O)COc1ccc(Cl)cc1`, the growth was 139% (inactive).
`C[C@H](CCC(=O)O)[C@H]1CC[C@H]2[C@@H]3CC[C@@H]4/C(=C\c5ccco5)C(=O)/C(=C\c5ccco5)C[C@]4(C)[C@H]3CC[C@]12C`: the growth was 45.1% (inactive).
`COc1cc2c(c(OC)c1OC)-c1ccc(N=NC(N)=S)c(=O)cc1[C@@H](NC(C)=O)CC2`: the growth was -13.5% (active).
The same measure, in the same setting: with `c1ccc(CSc2ncnc3nc[nH]c23)nc1` the figure was 119% (inactive).
In the case of `CC(=O)Nc1ccc2c(c1)c(NC(C)=O)nn2C(=O)Nc1ccc(Cc2ccccc2)cc1`, the growth was 92.6% (inactive).
As to `COc1cc2c(=O)n(CC3CCCCC3)c3c4cc[nH]c4ncc3c2cc1OC`, the growth is -4.27% (active).
For the compound `COC1/C=C\OC2(C)Oc3c(C)c(O)c4c(O)c(c(CN(C)CCO)c(O)c4c3C2=O)NC(=O)/C(C)=C\C=C/C(C)C(O)C(C)C(O)C(C)C(OC(C)=O)C1C` (centres undefined), the growth was 98.5% (inactive).
Still for that read-out and setting: with `Cc1cc(N/N=C/c2nc(-c3ccc(Cl)cc3)oc2C)c2cc(Cl)ccc2n1` the figure was 83.3% (inactive).
For `C=C1CC[C@@H]2[C@](C)(COC(C)=O)[C@H](OC(C)=O)CC[C@@]2(C)[C@@H]1CC(NCc1ccc(F)cc1)C1=CCOC1=O` (some centres undefined), the growth is 80.6% (inactive).
With `Cn1c2c(Cl)c(Cl)ccc2c2ccn3c(=O)c4ccccc4nc3c21`, the growth is 117% (inactive).
Same read-out and setting: with `CCOC(=O)Cc1cnn(C)c1NC(=O)c1ccc(Cl)cc1NC(C)=O` the figure was 115% (inactive).
`COc1ccc(-c2cc(NC(=O)Nc3ccc(O)cc3)no2)cc1`: the growth is 90.9% (inactive).
For `S=c1[nH]nc(CSc2ncnc3c2c(-c2ccccc2)cn3-c2ccc(Cl)cc2)o1`, the growth was 125% (inactive).
For `COc1c(Cl)cc(Cl)cc1Cl`, the growth was 121% (inactive).
For the compound `COc1ccc(-c2nn(-c3ccccc3)cc2/C=C/C(=O)OCc2cn(-c3ccc(F)c(Cl)c3)nn2)cc1`, the growth is 68.4% (inactive).
In the case of `COc1ccc2c(c1)C(=O)/C(=C/c1cccc(OCC(=O)Nc3nc4c(s3)CCCC4)c1)O2`, the growth was -43.8% (active).
Regarding `CCN(CC)CC(C)Nc1ccc([N+](=O)[O-])c2sc3ccccc3c(=O)c12` (centres undefined), the growth was 32.4% (inactive).
On to `Cc1nn(-c2ccccc2)c2nc(C)n(-c3ccc(Br)cc3)c(=O)c12`, for which the growth was -15.8% (active).
For `OC(c1cc(-c2ccccc2)nc2ccc(Cl)cc12)C1CCCCN1` (centres undefined), the growth is 56.3% (inactive).
For the compound `COc1ccc(S(=O)(=O)NCCNc2nccc(-c3c(-c4cccc([N+](=O)[O-])c4)nc4sccn34)n2)cc1`, the growth is 78% (inactive).
With `COc1ccc(Cl)cc1Nc1nc(C(F)(F)F)ccc1C(=O)N/N=C/c1cccnc1`, the growth is 60.9% (inactive).
Same read-out and setting: with `COc1ccc(-c2nn(-c3ccccc3)cc2/C=C2\SC(=O)NC2=O)cc1` the figure was 114% (inactive).
In the case of `Cc1ccc2c(c1)C(=O)c1c-2c(OCCCN(C)C)nc2ccccc12`, the growth is 30.1% (inactive).
Regarding `Cc1ccc(-c2nc(/C=N/Nc3cc(C)nc4ccc(Br)cc34)c(C)o2)cc1`, the growth was -94.1% (active).
For the compound `CCCCNP1(NCCCC)=NP(NCCCC)(NCCCC)=NP(NCCCC)(NCCCC)=NP(NCCCC)(NCCCC)=N1`, the growth was 16.5% (inactive).
For the compound `COc1ccc(-n2cc(-c3ccccc3)c3c(SCC(=O)N/N=C/c4ccc([N+](=O)[O-])cc4)ncnc32)cc1`, the growth was 113% (inactive).
Regarding `Nc1cccc(-c2nc3sccn3c2-c2ccnc(NCCCNS(=O)(=O)c3ccc(C(F)(F)F)cc3)n2)c1`, the growth was 19.7% (inactive).
Regarding `CCN(CC)CC(O)c1cc(-c2ccc(Cl)cc2)nc2c(C)c(Cl)ccc12` (centres undefined), the growth was -86.4% (active).
With `O=C1/C(=C/c2ccc(F)cc2)CN(C(=O)CCN2CCC(=NO)CC2)C/C1=C\c1ccc(F)cc1`, the growth is -81% (active).
For `CC(C)C1=C[C@@]23CC[C@@H]4[C@](C)(CCC[C@@]4(C)C(=O)OCC#CCN4CCCC4)[C@H]2C[C@@H]1[C@H]1C(=O)OC(=O)[C@H]13`, the growth was 110% (inactive).
Same read-out and setting: with `Cc1ccc2c(c1)C(=O)/C(=C/c1ccc(OCC(=O)c3ccccc3)cc1)O2` the figure was 89% (inactive); with `Cc1ccc2c(c1)n([O-])c1cc(Cl)ccc1[n+]2=O`, 107% (inactive).
On the same count and under the same terms, with `COc1ccccc1/C=C(/C(=O)c1ccccc1)c1ccccc1` the figure was 105% (inactive); with `COc1nc2c(cc1S(=O)(=O)c1ccccc1)CCc1c-2cnn1-c1ccc(Cl)cc1`, 96.2% (inactive).
Take `CNc1cc2nc3cc(NC)c(C)cc3cc2cc1C`: the growth is 11.9% (inactive).
Regarding `Nc1c(C(=O)Nc2ccccc2)sc2nc3c(cc12)CN(CCc1ccccc1)CC3`, the growth is 121% (inactive).
With `CC(C)[C@@H]1CC[C@]2(C(=O)NCCCCN=C(N)N)CC[C@]3(C)[C@H](CC[C@@H]4[C@@]5(C)CCC(=O)C(C)(C)[C@@H]5CC[C@]43C)[C@@H]12`, the growth was 93.8% (inactive).
Turning to `CCOC(=O)c1cnc2ccc(Br)cc2c1Nc1cccc(S(=O)(=O)NC)c1`, the growth was 99.5% (inactive).
